# Bioassay records deposited in PubChem by National Center for Advancing Translational Sciences (NCATS).
# B2AR arrestin ag = ADRB2 beta-arrestin recruitment; Potency, µM (highest dose often 46.1 µM), actives largely listed as activators; AID 1347077; HTLA Tango cells, beta-arrestin recruitment, luciferase luminescence, 18 h; 44,000 tested, under 10 active; P07550;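 also: potency is read from the fitted curve at half-maximal effect; 0% = DMSO and full agonism = EC100 isoproterenol or metaproterenol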
#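 Luminescence read-out: arrestin recruitment to recombinant beta2-AR releases tTA, inducing luciferase. Cells exposed 18 hr at 37 degrees C to up to 46 microM compound; %Activity from corrected signal, concentration-response curves classified by r2, magnitude and efficacy.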
# DRV1 agonist = agonists of human resolvin D1 receptor DRV1 (GPR32); AID 1346428; 48,000 tested, 2.5% active; O75388; activation, % at 76.9 µM; CHO-K1 GPR32 beta-arrestin PathHunter luminescence, 90 min; zero percent set by DMSO-only wells;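 active = activation of at least 60% and not above a set upper limit, about 1 call in 100 departs from these limits; inconclusive = activation of 40% to 60%, or above that upper limit; inactive = activation under 40%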; also: 0% is about no effect
# Target sequence (O75388 whole entry, looked up): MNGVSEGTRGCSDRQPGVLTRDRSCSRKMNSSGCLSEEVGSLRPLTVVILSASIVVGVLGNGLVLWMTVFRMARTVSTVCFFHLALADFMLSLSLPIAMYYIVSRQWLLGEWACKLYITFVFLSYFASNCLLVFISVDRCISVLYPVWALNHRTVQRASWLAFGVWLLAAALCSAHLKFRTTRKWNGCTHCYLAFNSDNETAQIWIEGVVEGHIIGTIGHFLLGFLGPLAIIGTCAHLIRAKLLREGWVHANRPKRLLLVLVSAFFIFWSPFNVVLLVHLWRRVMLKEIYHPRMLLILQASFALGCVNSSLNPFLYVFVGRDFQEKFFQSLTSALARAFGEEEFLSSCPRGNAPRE
#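 CHO-K1 cells stably expressing ProLink-tagged GPR32 and Enzyme Activator-tagged beta-arrestin were seeded at 2,500 cells/well overnight, exposed to compounds for 90 min at 37 °C, then read by beta-Gal complementation chemiluminescence after 1 h detection reagent.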
# PTAP-TSG101 blk = inhibitors of HIV-1 PTAP binding to human TSG101, validation. Q99816. Fluorescence polarization, FITC-PTAP peptide/Tsg101, 20 min. Potency, µM (top dose mostly 115 µM), hits mostly inhibitors. 44,000 tested, under 10 active. AID 1347069; also: potency is read from the fitted curve at half-maximal effect; 0% is about no effect
#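 The Tsg101 binding domain, at 10 uM final, is mixed with compound and a FITC peptide bearing the PTAP motif (50 nM final). After 20 min at r.t., polarization is measured; actives defined by CRC class, efficacy cut-off 60% inhibition.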
# HTT promoter inh = inhibitors of huntingtin promoter activity | AID 1508623 | Potency, µM (top dose mostly 57.5 µM), inactives show top-dose activity change, negative = inhibition, usual class: inhibitors | 48,000 tested, 0.93% active | HEK293 HTT promoter firefly luciferase reporter, 24 h; also: potency is read from the fitted curve at half-maximal effect; nearly all actives have a fitted effect of over 50% in size
#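 HEK293 Fluc reporter, 2,500 cells/well, 24 h pre-culture; cpds up to 57.5 uM final, 24 h 37 degrees C; Dual-Glo, 10 min RT; normalized vehicle = 0%, zero RLU = -100%.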
# HTT-AS promoter = activators of huntingtin-antisense promoter activity. HEK293 HTT-AS promoter firefly luciferase reporter, 24 h; response scale: percent change from vehicle, -100% = no light. Potency, µM (highest dose often 57.5 µM), for inactives: at the highest dose activity change, positive = activation, hits mostly activators. 48,000 tested, 0.24% active; also: potency is read from the fitted curve at half-maximal effect; nearly all actives have a fitted effect of over 55% in size
#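 Luminescence was read after Dual-Glo reagent and a 10 min room-temperature incubation. Values were normalized to vehicle (0% activity) and zero RLU (-100% activity). Reporter HEK293 cells had been exposed to compounds (up to 57.5 uM final) for 24 h.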
# GALK inhibitor = GALK (human) enzyme inhibition; 44,000 tested, under 10 active; recombinant GALK, Kinase-Glo ATP luminescence, 1 h; AID 1347072; Potency, µM (doses to about 57.5 µM), without a hit: at the top dose activity, negative = inhibition, actives largely listed as inhibitors; P51570;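 also: plate controls were full GALK reaction for no effect and reaction lacking GALK for full effect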
# Target sequence (P51570 whole entry, looked up): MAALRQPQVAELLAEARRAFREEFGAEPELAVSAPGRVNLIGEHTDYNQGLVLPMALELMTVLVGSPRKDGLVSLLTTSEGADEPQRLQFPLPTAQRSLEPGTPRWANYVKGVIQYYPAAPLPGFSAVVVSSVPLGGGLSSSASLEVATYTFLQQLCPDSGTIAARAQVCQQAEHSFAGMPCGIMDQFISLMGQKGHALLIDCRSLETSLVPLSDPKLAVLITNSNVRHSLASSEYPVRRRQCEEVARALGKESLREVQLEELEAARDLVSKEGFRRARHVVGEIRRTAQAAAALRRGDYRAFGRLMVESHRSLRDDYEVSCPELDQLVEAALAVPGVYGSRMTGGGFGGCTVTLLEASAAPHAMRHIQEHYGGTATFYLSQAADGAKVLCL
#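 Luminescent ATP-depletion readout (Kinase-Glo Plus) after 1 h room-temperature incubation of human GALK (5 nM) with galactose 100 µM and ATP 35 µM, pH 8.0 HEPES/Mg2+ buffer; compounds tested in qHTS format.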
# * hit, by the source's call; i = inactive; u = inconclusive; x = no result shown; ! = a repeat was not active; [ ] = remark or other dose. This is a sample that favours compounds with a hit; in the whole collection about 3.7% have one here. Unless noted, calls follow the shape of the dose curve; as a rule, active = well fitted curve in the direction sought with a large enough effect; inconclusive = small, poorly fitted or top-dose-only effect, or another doubt; inactive = no such curve, though single readings can be large; an effect the other way counts as inactive or inconclusive.
SMILES,B2AR arrestin ag,DRV1 agonist,PTAP-TSG101 blk,HTT promoter inh,HTT-AS promoter,GALK inhibitor
CCCCCCCCCCCCOCCO,x,14,x,-3%,0%,x
CCNC(=O)CCCC=CC[C@@H]1[C@H](C=CC(O)CCc2ccccc2)[C@@H](O)C[C@@H]1O (stereo partly drawn),x,x,x,-7%,-7%,x
COc1ccccc1C(=O)N(Cc1nc(-c2cccc(C)c2)no1)C(C)C,i,87*,i,-27%,-23%,8%
CN1CCN(Cc2ccc(NC(=O)Nc3ccc(Oc4cc(NC(=O)C5CC5)ncn4)cc3)cc2C(F)(F)F)CC1,x,x,x,u,-31%,x
COc1ccc(-n2c(=O)c3ccc(C(=O)NCc4ccc(C)cc4)cc3n(CC(=O)Nc3ccc(F)cc3)c2=O)cc1,i,94*,i,-9%,-12%,7%
O=S(=O)(Nc1nc2n(n1)C(c1ccc(F)cc1)C=C(c1ccccc1)N2)c1ccc(Cl)cc1 (stereo not drawn),i,u,i,-18%,-19%,-10%
Cc1nc2cc(-c3cccc(F)c3)nn2c(C)c1CCC(=O)NC(C)c1ccccc1 (stereo not drawn),i,-2,i,u,-65%,-2%
Cc1ccc(NC(=O)Cn2cc(S(=O)(=O)NC(C)C)c(S(=O)(=O)NC(C)C)c2)cc1Cl,i,69*,i,u,-7%,-2%
O=C1CC(c2cc(F)cc(F)c2)c2cc3c(cc2N1)OCO3 (stereo not drawn),i,38,i,u,-26%,2%
COc1ccccc1-c1nnc(SCC(=O)c2ccc(Cl)cc2)n1-c1ccccc1,i,80*,i,u,-26%,2%
CCOC(=O)c1cccc(Nc2c3c(nc4ccccc24)CCC3)c1,i,78*,i,u,-39%,9%
CCN(C(=O)CSc1ncc(S(=O)(=O)c2ccc(C)c(Cl)c2)c(=O)[nH]1)c1cccc(C)c1,i,75*,i,-24%,-14%,-4%
Cc1ccccc1OCC(=O)Nc1ccccc1C(=O)OCc1cc(=O)n2c(C)csc2n1,i,11,i,2.2µM*,-47%,-2%
Cc1cccc(Nc2nc(-c3ccccc3)nc3ccccc23)c1,i,110*,i,-23%,-30%,0%
COC(=O)C(C)Sc1ncnc2c1c(-c1ccccc1)cn2-c1ccc(F)cc1 (stereo not drawn),i,0,i,u,-19%,6%
CC(C)(C)C(=O)Nc1ccc(Cl)c(-c2nc3ccccc3[nH]2)c1,i,88*,i,-10%,-10%,0%
CCC[C@H]1C[C@H](C(=O)N[C@@H]([C@@H]2O[C@@H](SC)[C@@H](O)[C@@H](O)[C@@H]2O)[C@H](C)Cl)N(C)C1,x,x,x,-6%,-6%,x
CCCNc1ncnc2onc(C)c12,i,5,i,-24%,-21%,4%
CCOC(=O)c1c(NC(=O)c2ccc(S(=O)(=O)N3CCCC(C)C3)cc2)sc2c1CC(C)(C)NC2(C)C (stereo not drawn),i,120*,i,-66%,u,0%
COC(=O)Nc1ccc(-c2nc(N3CCOCC3)c3cnn(C4CCN(C(=O)OC)CC4)c3n2)cc1,x,x,x,-31%,-44%,x
CN(C)c1ccc(C2Nc3ccc4ccccc4c3C3=C2C(=O)CC(C)(C)C3)cc1Br (stereo not drawn),x,x,x,-12%,-15%,x
O=C(NCCCN1CCN(c2ccc(F)cc2)CC1)Nc1ccc(Cl)cc1,i,83*,i,-24%,-26%,2%
Cc1cc2c(cc1CC(=O)c1sccc1S(=O)(=O)Nc1onc(C)c1Cl)OCO2,x,23,x,-1%,-5%,x
COc1ccc(Nc2c3c(nc4ccc(NC(=O)c5cc(Cl)ccc5OC)cc24)CCCC3)cc1OC,i,61*,i,u,-95%,5%
CCOC(=O)c1cccc(Nc2nc(C(=O)OCC)nc3ccccc23)c1,i,-9,i,u,-25%,-1%
SMILES,B2AR arrestin ag,DRV1 agonist,PTAP-TSG101 blk,HTT promoter inh,HTT-AS promoter,GALK inhibitor
Cc1ccc2c(=O)cc(C(=O)Nc3ccc(S(=O)(=O)Nc4ncccn4)cc3)oc2c1C,i,67*,i,18%,2%,9%
CCn1c(=O)cc(OCC(=O)N2CCN(c3ccc(C)cc3)C(C)C2)c2ccccc21 (stereo not drawn),i,74*,i,u,-45%,5%
CCOC(=O)c1[nH]c(C)c(C(=O)NCCc2ccccc2)c1C,i,85*,i,38%,7.9µM*,-1%
O=C(NC1CC1)c1ccc(Cn2c(SCc3ccc(F)cc3)nc3cccnc32)cc1,i,63*,i,-8%,10%,-6%
CCOc1ccccc1CC1C(=O)Nc2ccc(Br)cc21 (stereo not drawn),i,73*,i,18µM*,-61%,-7%
CC(=O)O[C@H]1CC[C@@]2(C)C(=CC[C@@H]3[C@@H]2CC[C@]2(C)C(C(C)=O)=CC[C@@H]32)C1,x,2,x,-4%,-5%,x
CCOc1ccccc1N(CC)C(=O)c1cc2c(=O)n(CC)c3ccccc3c2s1,i,-27,i,u,-48%,-2%
CC1CCN(S(=O)(=O)c2ccc(C(=O)Nc3sc4c(c3C(N)=O)CC(C)(C)NC4(C)C)cc2)CC1,i,-30,i,-16%,-16%,-7%
Cc1cc2oc(C(=O)Nc3ccc(S(=O)(=O)Nc4ncccn4)cc3)cc(=O)c2cc1C,i,10,i,-9%,8%,-4%
N=c1n(CCN2CCCCC2)c2ccccc2n1CC(O)COc1ccccc1 (stereo not drawn),i,65*,i,u,-50%,u
CCOc1ccc(-c2cc(CCCC(=O)NCCc3ccc(Cl)cc3)no2)cc1,i,1,i,1.8µM*,-73%,-1%
CN1CCN(CCCN2c3ccccc3Sc3ccc(C(F)(F)F)cc32)CC1,x,64*!,x,u,-59%,x
CCCCNC(=O)CCc1c(C)nc2cc(-c3ccccc3)nn2c1C,i,-4,i,2µM*,-70%,-1%
O=C1Nc2ccccc2Oc2cc(Oc3cccc(Cl)c3)ccc21,i,91*,i,-12%,-20%,2%
Cc1ccc(Cl)cc1NC(=O)COC(=O)CC(C)(C)CC1=NS(=O)(=O)c2ccccc2N1,i,u,i,u,-35%,1%
NC(=O)c1ncn([C@@H]2O[C@H](CO)[C@@H](O)[C@@H]2O)n1,x,x,x,2%,-10%,x
CCOc1ccc(CC(=O)NCCc2csc(-c3ccc(Cl)cc3)n2)cc1,i,88*,i,u,-26%,-2%
